Structures are written as SMILES. Records with an inconclusive call do not appear. The source made the active and inactive calls. The call rests on the fitted dose curve; in most records, active means well fitted inhibition curve with a large enough effect; inconclusive means small, poorly fitted or top-dose-only effect; inactive means flat fitted curve, though single readings scatter. Where a SMILES comes first, the peptide text is derived from it. [ ]: non-standard residue; d: D form.

The experiment relates to NIH3T3. The experiment in a line: qHTS assay to identify novel small-molecules to repurpose for Merkel cell carcinoma treatment (AID 1296009). Further: nearly all actives have a fitted effect of over 60% in size. To be noted: MCC and control cell lines, CellTiter-Glo viability, 72 h; at 44.8 µM (top of the series) unless noted. A digest of the protocol: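 Cell viability, measured as CellTiter-Glo luminescence, was normalized between DMSO and no-cell wells. The cells had been exposed to 8- or 11-point compound dilutions for 72 hr at 37 degree celsius.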
As to `COc1ccc(C(OC2OC(CO)C(O)C(O)C2O)C(C)O)cc1` (stereo not given), the compound was classed as inactive.
As for `CCOC(=O)N1CCC(NCCNC(=O)c2ccccc2C)CC1`, the result was inactive.
`CCC(C)C(=O)O[C@@H]1[C@@H](O)[C@@H](O[C@H]2O[C@H](CO)[C@@H](O)[C@H](O)[C@H]2O)O[C@H](CO)[C@H]1O` (stereo not given in full): the outcome was “inactive [at 17.4 µM]”.
The same measure for `Nc1ncnc2c1ncn2[C@H]1CCCO1`: “inactive”.
The same measure for `COc1cc(-c2cccc(O)c2)cc2c1OCO2`: “inactive”.
As for `Nc1nc(CC(=O)Nc2ccc(CCNCC(O)c3ccccc3)cc2)cs1` (stereo not given), the compound was classed as inactive.
With `O=C(/C=C/c1c(C(=O)O)[nH]c2cc(Cl)cc(Cl)c12)Nc1ccccc1`, the compound was called inactive.
In the case of `CC1CCC2C(C)(C)C(O)CCC2(C)C12Cc1c(O)cc3c(c1O2)CN=C3N` (stereo not given) it was “inactive”; in that of `CC[C@H]1OC(=O)C[C@@H](O)[C@H](C)[C@@H](O[C@@H]2O[C@H](C)[C@@H](O)[C@H](N(C)C)[C@H]2O)[C@@H](CCN2C[C@H](C)C[C@H](C)C2)C[C@@H](C)C(=O)/C=C/C(C)=C/[C@@H]1CO[C@@H]1O[C@H](C)[C@@H](O)[C@@H](OC)[C@H]1OC`, “inactive”; in that of `C[C@]12C=CC(=O)C=C1CC[C@@H]1[C@@H]2[C@@H](O)C[C@@]2(C)[C@H]1CC[C@]2(O)C(=O)COC(=O)CCC(=O)O`, “inactive”.
With `CC(C)=CCc1ccc(Oc2c(O)cc(C)cc2CO)c(C(=O)O)c1O`, the outcome was inactive.
For `NS(=O)(=O)NCCNc1nonc1C(=Nc1ccc(F)c(Br)c1)NO`, the compound was classed as inactive.
In the case of `CCC(=O)NS(=O)(=O)c1ccc(-c2c(-c3ccccc3)noc2C)cc1` it was “inactive”; in that of `CC(=O)OC1C(O)C(C)=C(CCC(C)CC(=O)O)C2(C)CCCC(C)(C)C12` (stereo not given), “inactive”.
As for `COC1=CC(=O)O[C@@H](/C=C/c2ccccc2)[C@@H]1O`, the outcome was inactive.
As for `C[C@@H]1O[C@@H](O[C@@H]2[C@@H](O)[C@@H](O)[C@H](O[C@@H]3[C@@H](O)[C@@H](O[C@]4(CO)O[C@H](CO)[C@@H](O)[C@@H]4OC(=O)/C=C/c4ccc(O)cc4)O[C@H](CO)[C@H]3OC(=O)/C=C/c3ccc(O)cc3)O[C@H]2C)[C@H](O)[C@H](O)[C@H]1O`, the outcome is “inactive [at 9.27 µM]”.
The same measure for `COC(=O)[C@@H]1C2CC3c4[nH]c5ccccc5c4CCN3CC2CC[C@@H]1O` (stereo not given in full): “inactive”; for `C[C@@H]1O[C@@H](O[C@H]2[C@H](OC(=O)[C@]34CCC(C)(C)C[C@H]3C3=CCC5[C@@]6(C)CC[C@H](O[C@@H]7O[C@H](CO[C@@H]8OC[C@H](O)[C@H](O)[C@H]8O)[C@@H](O)[C@H](O)[C@H]7O)C(C)(C)C6CC[C@@]5(C)[C@]3(C)C[C@H]4O)OC[C@@H](O)[C@@H]2O)[C@H](O)[C@H](O)[C@H]1O[C@@H]1OC[C@H](O)[C@H](O[C@@H]2OC[C@@H](O)[C@H](O)[C@H]2O)[C@H]1O` (stereo not given in full): “inactive [at 9.27 µM]”; for `CC(=O)N[C@H](Cc1ccc(O)cc1)C(=O)N[C@H](CCCN=C(N)N)C(=O)N[C@H](Cc1ccccc1)C(N)=O` (Ac-[dY]-[dR]-[dF]-NH2): “inactive”.
For the compound `CC(NCc1ccc(OCc2cccc(F)c2)cc1)C(N)=O` (stereo not given), the compound was called inactive.
On to `Cc1coc2c1CC1OC1(C)CCC1OC1(C)C2` (stereo not given), for which the result was inactive.
As to `C[C@]12CCC[C@](C)(C(=O)O)C1CCC13C=C(CO)C(CCC12)C3` (stereo not given in full), the result was inactive.
Regarding `COc1cc(/C=C/C(=O)OC(C)(C)C(OC2OC(CO)C(O)C(O)C2O)C(=O)OCc2ccc(OC3OC(CO)C(O)C(O)C3O)cc2)ccc1O` (stereo not given), the outcome was “inactive [at 17.4 µM]”.
In the case of `COc1cc2c(cc1OC)CN(C(=O)[C@@H](NCc1ccncc1)C(C)(C)C)CC2` it was “inactive”.
The same measure for `O=C1NCc2nc3ccccc3c(=O)n2C1Cc1c[nH]c2ccccc12` (stereo not given): “inactive”; for `CC1=CC(=O)CC(C)(C)C1CCC(C)OC1OC(COC(=O)c2cc(O)c(O)c(O)c2)C(O)C(O)C1O` (stereo not given): “inactive [at 17.4 µM]”; for `CC1C/C=C/C=C\CCCCC(O)C/C=C/C(=O)O1` (stereo not given): “inactive”.
In the case of `CO[C@@]12CC3[C@@H]([C@@H](O)[C@@H](OC(C)=O)C4[C@](C)(COC(C)=O)CCC[C@]34C)[C@@H](C)C1=CC(=O)O2` (stereo not given in full) it was “inactive [at 17.4 µM]”; in that of `CC1(C)CCCC2(C)C(CO)C3CCC2C31` (stereo not given), “inactive”.
As for `O=C(O[C@H]1[C@@H]2C=CO[C@@H](O[C@@H]3O[C@H](CO)[C@@H](O)[C@H](O)[C@H]3O)[C@@H]2[C@@]2(CO)O[C@@H]12)c1ccc(O)c(O)c1`, the outcome is “inactive [at 17.4 µM]”.
